From PubChem BioAssay AID1159580 (chemical genetic matrix, 2015)
Values joined by “and” are separate entries in the source; they are usually repeats but may differ in a detail not shown here. Equal values may be shown once. In all, about 5,500 compounds went through this assay and about 2,000 (36%) were called active. About 18% were inconclusive and are not listed. Cut-off read from the data, not from the text of the source: active = normalized growth mostly below about 0.91 (no sharp cut-off); inconclusive = no clear call, values can overlap the other calls; inactive = mostly above about 0.92. The list shows a part of the results.

Experiment: chemical genetic growth profiling, strain panel (AID 1159580);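 note: tested at 20 µM; growth read once vehicle control cultures reached saturation at 30 °C; 1 = growth at the plate median or of vehicle wells; lower values mean less growth of the strain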
Settings: S. cerevisiae deletion strains, growth OD

Measured: normalized growth

NC(=O)N1c2ccccc2CC(=O)c2ccccc21
inactive: locus YAL013W, strain DEP1, active compounds read low 0.996 | locus YAL021C, strain ccr4, active compounds read low 0.991 | locus YAL026C, strain drs2, active compounds read low 0.998 | locus YAL030W, strain snc1, active compounds read low 0.993 | locus YBL061C, strain skt5, active compounds read low 0.994 | locus YBR009C, strain hhf1, active compounds read low 0.942 | locus YBR021W, strain FUR4, active compounds read low 0.969 | locus YBR023C, strain chs3, active compounds read low 1 | locus YBR171W, strain sec66, active compounds read low 0.989 | locus YBR229C, strain ROT2, active compounds read low 0.993 | locus YBR231C, strain swc5, active compounds read low 0.974 | locus YBR279W, strain paf1, active compounds read low 0.99 | locus YCL011C, strain gbp2, active compounds read low 0.991 | locus YCL016C, strain dcc1, active compounds read low 1.01 | locus YCL029C, strain bik1, active compounds read low 0.978 | locus YCL069W, strain vba3, active compounds read low 0.956 | locus YCR088W, strain abp1, active compounds read low 0.976 | locus YDL005C, strain med2, active compounds read low 0.971 | locus YDL035C, strain GPR1, active compounds read low 0.996 | locus YDL040C, strain nat1, active compounds read low 0.992 | locus YDL074C, strain BRE1, active compounds read low 1.03 | locus YDL101C, strain DUN1, active compounds read low 0.992 | locus YDL134C, strain PPH21, active compounds read low 0.989 | locus YDL185W, strain tfp1, active compounds read low 0.976 | locus YDL192W, strain arf1, active compounds read low 0.975 | locus YDR001C, strain nth1, active compounds read low 0.979 | locus YDR069C, strain doa4, active compounds read low 0.963 | locus YDR101C, strain arx1, active compounds read low 0.994 | locus YDR137W, strain rgp1, active compounds read low 0.991 | locus YDR150W, strain NUM1, active compounds read low 1 | locus YDR159W, strain sac3, active compounds read low 0.931 | locus YDR162C, strain NBP2, active compounds read low 1.02 | locus YDR195W, strain ref2 0.927 | locus YDR297W, strain sur2, active compounds read low 0.988 | locus YDR318W, strain mcm21, active compounds read low 0.962 | locus YDR334W, strain swr1, active compounds read low 0.95 | locus YDR335W, strain msn5, active compounds read low 0.973 | locus YDR388W, active compounds read low 0.991 | locus YDR392W, strain spt3, active compounds read low 0.956 | locus YDR502C, strain sam2, active compounds read low 0.994 | locus YEL003W, strain gim4, active compounds read low 0.987 | locus YEL037C, strain rad23, active compounds read low 0.984 | locus YEL061C, strain CIN8 (second series), active compounds read low 0.98 | locus YEL061C, strain CIN8, active compounds read low 0.998 | locus YER015W, strain faa2, active compounds read low 0.993 | locus YER016W, strain bim1, active compounds read low 1.01 | locus YER110C, active compounds read low 0.975 | locus YER111C, strain swi4, active compounds read low 0.993 | locus YER155C, strain BEM2 (second series), active compounds read low 0.97 | locus YER155C, strain BEM2, active compounds read low 0.982 | locus YER167W, strain BCK2, active compounds read low 0.967 | locus YFR010W, strain ubp6, active compounds read low 0.947 | locus YGL078C, strain dbp3, active compounds read low 0.99 | locus YGL086W, strain mad1, active compounds read low 0.974 | locus YGL167C, strain pmr1, active compounds read low 0.968 | locus YGL173C, strain kem1, active compounds read low 0.948 | locus YGL227W, strain vid30, active compounds read low 1.01 | locus YGL240W, strain doc1, active compounds read low 0.948 | locus YGL248W, strain PDE1, active compounds read low 0.987 | locus YGL253W, strain hxk2, active compounds read low 0.966 | locus YGR078C, strain PAC10, active compounds read low 1.01 | locus YGR135W, strain pre9, active compounds read low 1 | locus YGR229C, strain SMI1, active compounds read low 1 | locus YGR252W, strain gcn5, active compounds read low 0.922 | locus YHR013C, strain ard1, active compounds read low 0.995 | locus YHR027C, strain rpn1, active compounds read low 0.972 | locus YHR030C, strain SLT2, active compounds read low 0.983 and 0.997 | locus YHR079C, strain IRE1 (second series), active compounds read low 0.968 | locus YHR079C, strain IRE1, active compounds read low 0.997 | locus YHR094C, strain hxt1, active compounds read low 0.978 | locus YHR129C, strain ARP1, active compounds read low 0.99 | locus YHR142W, strain chs7, active compounds read low 0.977 | locus YHR200W, strain rpn10, active compounds read low 0.97 | locus YIL066C, strain RNR3, active compounds read low 0.991 | locus YIL073C, strain SPO22, active compounds read low 0.955 | locus YIL125W, strain kgd1, active compounds read low 0.998 | locus YIR030C, strain dcg1, active compounds read low 0.981 | locus YJL092W, strain hpr5, active compounds read low 0.995 | locus YJL095W, strain BCK1 (second series), active compounds read low 0.997 | locus YJL095W, strain BCK1, active compounds read low 1.02 and 0.994 | locus YJL115W, strain asf1, active compounds read low 0.992 | locus YJL129C, strain trk1, active compounds read low 0.995 | locus YJL134W, strain LCB3, active compounds read low 0.99 | locus YJL154C, strain vps35, active compounds read low 0.992 | locus YJL164C, strain tpk1, active compounds read low 0.972 | locus YJL166W, strain qcr8, active compounds read low 0.941 | locus YJL168C, strain set2, active compounds read low 0.985 | locus YJL187C, strain SWE1 (second series), active compounds read low 1 | locus YJR043C, strain POL32, active compounds read low 0.979 | locus YJR066W, strain TOR1, active compounds read low 0.946 | locus YJR075W, strain HOC1, active compounds read low 1.05
